Here are results for 40 compounds from PubChem BioAssay (NCATS).

Inconclusive results are not listed. Where a call stands in place of a potency, no number is given. Activity calls are given as the source filed them. Calls come from the whole dose curve; as a rule, active = well fitted cell-killing curve with a large enough effect; inconclusive = small, poorly fitted or top-dose-only effect, or effect the other way; inactive = no such curve, though single readings can be large or run the other way.
Potency is the fitted concentration of half-maximal effect.

The nature of the test: Cell Viability - LYMP2-004 (AID 966).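 Note: cells exposed to compound for 24 h; nearly all actives have a fitted effect of over 65% in size.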 As to conditions: LYMP2-004 lymphoblastoid cell viability, qHTS; series mostly up to 92.2 µM. The source says: NIH Chemical Genomics Center [NCGC]
NIH Molecular Libraries Screening Centers Network [MLSCN]
National Institutes of Environmental Health Sciences [NIEHS]
National Toxicology Program [NTP]
We have developed a 1536-well cell-based assay for quantitative high throughput screening (qHTS) against a number of cell lines to determine in vitro cytotoxicity of small molecules. This particular assay uses a human lymphoblastoid cell line (LYMP2-004) purchased from Coriell Institute for Medical Research.
NCGC Assay Protocol Summary:
The CellTiter-Glo luminescent cell viability assay (Promega) is a homogeneous method to measure the number of viable cells in culture. The end point readout of this assay is based on quantitation of intracellular ATP, an indicator of metabolic activity, using the luciferase reaction. Luciferase catalyzes the oxidation of beetle Luciferin to oxyluciferin and light in the presence of ATP. The luminescent signal is proportional to amount of ATP present.
Using the CellTiter-Glo luminescent cell viability assay, the amount of cellular ATP was measured in the lymphoblastoid cell line with complete culture medium following compound treatment for 24 hours. The assay was performed in opaque white Kalypsys 1536-well plates. In the screen, tetraoctylammonium bromide was used as positive control. Library compounds were measured for their ability to cause acute toxicity in the cell line, as reflected by a decrease in intracellular ATP levels, in a concentration-dependent manner. […] AC50 values were determined from concentration-response data modeled with the standard Hill equation.
qHTS protocol for CellTiter Glo lymphoblastoid cellular assay
[Step] [Parameter] [Value] [Description]
1. Reagent; 5 uL; 2500 lymphoblastoid cells/well
2. Time; 5 hr; 37 C incubation
4. Controls; 23 nL; Tetraoctylammonium bromide 6.4pM to 92 uM
5. Time; 24 hr; 37 C incubation
6. Reagent; 5 uL; CellTiter Glo reagent
7. Time; 30 min; Room Temperature
8. Detection; Luminescence; Viewlux plate reader
Keywords: cell viability, cytotoxicity, lymphoblastoid cell line, luminescence, NTPHTS, NTPHTS_NCGC, NIEHS, DSSTox, MLSMR, MLSCN, NIH Roadmap, qHTS, NCGC
(In general: In qHTS, concentration-response curves come from the screen itself.)
Turning to `CC(C)Br`, the Potency entry is “inactive”.
For the compound `CC(C)CC(C)N` (stereo not given), the Potency entry was “inactive”.
Turning to `CCOP(=S)(OCC)Oc1nc(Cl)c(Cl)cc1Cl`, the Potency result was “inactive”.
The value for `O=C(Cl)c1ccccc1F` was “inactive”; that for `NC1CCC(CC2CCC(N)CC2)CC1` (stereo not given) was “inactive”; that for `NNC(N)=S` was “inactive”.
Turning to `CSSC`, the Potency result was “inactive”.
The value for `OCC(Cl)CCl` (stereo not given) was “inactive”; that for `O=[N+]([O-])c1cccc(O)c1` was “inactive”; that for `COC(C)(C)C` was “inactive”.
The value for `C=CCCC#N` was “inactive”; that for `c1ccc(N=NNc2ccccc2)cc1` was “inactive”.
With `CCCCCCCCCCCOC(=O)c1ccccc1C(=O)OCCCCCCCCCCC`, the Potency entry was “inactive”.
As to `O=[N+]([O-])c1cccc2c([N+](=O)[O-])cccc12`, the Potency result is “inactive”.
With `Nc1ccc(-c2ccc(N)cc2)cc1` the entry was “inactive”; with `Cc1ccc([N+](=O)[O-])cc1`, “inactive”; with `BrCC(Br)(Br)Br`, “inactive”.
For the compound `[O-][Cl+2]([O-])O`, the Potency entry is “inactive”.
Consider `S=C1NCCN1`, for which the Potency entry was “inactive”.
With `ClCc1ccccn1`, the Potency entry is “inactive”.
On to `Cc1cc(N=Nc2ccccc2C)ccc1N`, for which the Potency entry is “inactive”.
Take `C=CC(=O)OC`: the Potency entry is “inactive”.
Regarding `ClP(Cl)(Cl)(Cl)Cl`, the Potency result was “inactive”.
As to `CN1CSC(=S)N(C)C1`, the Potency is 31.6 µM (active).
As to `N#CC(Cl)(Cl)Cl`, the Potency entry is “inactive”.
For the compound `Clc1ccc(Cl)c(Cl)c1`, the Potency result was “inactive”.
For `N#CC(Br)Br`, the Potency entry is “inactive”.
The value for `Cc1cc(C)cc(OP(=O)(Oc2cc(C)cc(C)c2)Oc2cc(C)cc(C)c2)c1` was “inactive”; that for `C=CCOCC1CO1` (stereo not given) was “inactive”.
Take `Cc1cc(-c2cc(C)c(N)c(C)c2)cc(C)c1N`: the Potency entry was “inactive”.
For the compound `C/C=C/CC#N`, the Potency entry is “inactive”.
Take `CC(C)C#N`: the Potency entry is “inactive”.
Consider `O=C(Cl)OCc1ccccc1`, for which the Potency result was “inactive”.
With `Cc1cc(-c2ccc(N)c(C)c2)ccc1N`, the Potency entry is “inactive”.
With `Oc1cccc(Cl)c1Cl` the entry was “inactive”.
The value for `CCBr` was “inactive”; that for `CN(C)c1ccc(N=Nc2ccccc2)cc1` was “inactive”.
With `CCCCNC(=O)n1c(NC(=O)OC)nc2ccccc21` the entry was “inactive”; with `Oc1cccc(Cl)c1`, “inactive”; with `Oc1c(Cl)c(Cl)cc(Cl)c1Cl`, “inactive”.
